Test [1] is described as follows: Nuclear factor erythroid 2-related factor 2/antioxidant responsive element (Nrf2/ARE) small molecule agonists: qHTS cell viability counter screen in human keratinocytes (AID 1919968; active means well fitted curve in the direction sought with a large enough effect in the repeat runs; an effect the other way counts as inactive or inconclusive; further: nearly all actives have a fitted effect of over 55% in size). In a few lines:
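Cytotoxicity was multiplexed with the Nrf2/ARE luciferase assay in the same wells. Stably transfected HaCaT keratinocytes were treated with test compounds for 23 h at 37 C. Cell viability was then measured by CellTiter-Fluor fluorescence.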

The nature of test [2]: Nuclear factor erythroid 2-related factor 2/antioxidant responsive element (Nrf2/ARE) small molecule agonists: luciferase reporter gene qHTS assay in human keratinocytes (AID 1919969). Further: nearly all actives have a fitted effect of over 35% in size. On the technique in general: Reporter assays use an easily measured gene product as a stand-in for the process of interest.
The target of test [3] is Gonadotropin-releasing hormone receptor (Homo sapiens) (UniProt P30968). The test is described as follows: Human gonadotropin-releasing hormone receptor (GnRHR) small molecule agonists, calcium flux assay in GnRHR-HEK293 cells (AID 1920063). Further: nearly all actives have a fitted effect of over 35% in size. In a few lines:
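Agonist activity was measured as intracellular calcium flux in HEK293 cells engineered to stably express human GnRHR. After dye loading for 1 hour at 37 C, compounds in DMSO were added and fluorescence was followed for 3 minutes.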

For test [4], the target named is KiSS-1 receptor (Homo sapiens) (UniProt Q969F8). The test is described as follows: Human kisspeptin (KISS1R) small molecule agonists, calcium flux assay in KISS1R-HEK293 cells (AID 1920064; active means well fitted curve in the direction sought with a large enough effect in the repeat runs; an effect the other way counts as inactive or inconclusive). In a few lines:
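Agonist activity is monitored as intracellular calcium rise in engineered HEK293 cells carrying human KISS1R. Cells are dye-loaded for 1 h at 37 C before compound addition, and fluorescence is recorded for 3 min.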
Background: Calcium flux is commonly read through the fluorescence of an indicator in the cells.

A short description of test [5]: G protein-coupled receptor (GPCR) small molecule agonists, calcium flux assay: HEK293 wild type cell line counter screen (AID 1920065). In a few lines:
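Seed cells, incubate 18 h (37 C, 5% CO2); add calcium dye, 1 h at 37 C; pin-transfer compounds, ATP control or DMSO; read fluorescence 480/540 nm each second for 3 min.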

The nature of test [6]: p53 small molecule agonists, cell-based qHTS assay with human liver microsomes: qHTS cell viability counter screen (AID 1963579). Further: nearly all actives have a fitted effect of over 45% in size. In a few lines: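 Viability of p53RE-bla cells is measured as CellTiter-Glo luminescence following a 16 h, 37 C incubation with compound, liver microsomes from human donors and NADPH.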
Test [7] in a line: p53 small molecule agonists, cell-based qHTS assay with rat liver microsomes: qHTS cell viability counter screen (AID 1963580). Further: nearly all actives have a fitted effect of over 45% in size. In a few lines:
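Luminescent ATP readout (CellTiter-Glo, 30 min at room temperature) reports viability of p53RE-bla HCT-116 cells after 16 h at 37 C with test compounds under metabolic activation by rat liver microsomes and NADPH at 0.5 mg/mL final each.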

Test [8] in a line: p53 small molecule agonists, cell-based qHTS assay: qHTS cell viability counter screen (AID 1963581). Further: nearly all actives have a fitted effect of over 45% in size. In a few lines:
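Viability was counter-screened in parallel with the p53 agonist reporter by measuring intracellular ATP luminescence in the same HCT-116 p53RE-bla wells after 16 h compound treatment at 37 C.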
In general terms: qHTS replaces the single test concentration by a dilution series.

Test [9] deals with 5-hydroxytryptamine receptor 2A (Homo sapiens) (UniProt P28223). The test is described as follows: 5-hydroxytryptamine receptor 2A (HTR2A) small molecule antagonists, cell-based qHTS assay (AID 1963586). Further: nearly all actives have a fitted effect of over 45% in size. In a few lines: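 CHO cells stably expressing human HTR2A were plated for 18 h at 37 C, then loaded with calcium dye for 1 h. Compounds were preincubated 5 min at room temperature before DOI (4 nM solution) was added. Kinetic fluorescence was read for 3 min.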

Test [10] shares this target. The test is described as follows: 5-hydroxytryptamine receptor 2A (HTR2A) small molecule agonists, cell-based qHTS assay (AID 1963587). Further: nearly all actives have a fitted effect of over 30% in size. In a few lines: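 HTR2A-CHO cells, plated 18 h at 37 C/5% CO2, dye-loaded 1 h at 37 C; compounds in DMSO added by pin tool (agonist mode). Intracellular calcium flux read as kinetic fluorescence on FDSS over 2 min at 1 s intervals.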

Test [11] addresses Muscarinic acetylcholine receptor M1 (Homo sapiens) (UniProt P11229). The test is described as follows: Cholinergic receptor muscarinic 1 (CHRM1) small molecule antagonists, cell-based qHTS assay (AID 1963588). Further: nearly all actives have a fitted effect of over 40% in size. Further: potency means the concentration at half of the fitted maximal effect. In a few lines: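 Compounds were tested at 15 concentrations in three independent runs. Dye-loaded CHRM1-CHO cells were exposed 5 min at room temperature before stimulation by acetylcholine added at 50nM. Intracellular calcium was read kinetically on FDSS for 3 min.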

Test [12] has the same target. The test is described as follows: Cholinergic receptor muscarinic 1 (CHRM1) small molecule agonists, cell-based qHTS assay (AID 1963589). Further: nearly all actives have a fitted effect of over 35% in size. In a few lines: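 Cells were plated and incubated 18 h at 37 C/5% CO2, loaded with calcium dye for 1 h at 37 C, then treated with compounds in DMSO. Fluorescence was recorded kinetically at 1 sec intervals.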
Test [13] is described as follows: cAMP Responsive Elements (CRE) small molecule agonists, cell-based qHTS assay (AID 1963590). In a few lines:
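Cells carrying a CRE-driven beta-lactamase reporter (HEK 293T) are seeded, incubated overnight (18 h), and treated with test compounds for 3 h at 37 C; reporter activity is then detected with a FRET substrate after 2 h at room temperature.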

Test [14] in a line: cAMP Responsive Elements (CRE) small molecule antagonists, cell-based qHTS assay (AID 1963591; active means well fitted inhibition curve with a large enough effect in the signal ratio in the repeat runs, not every such curve was filed as active; the % refers to the signal ratio). In a few lines:
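Cells (CRE-bla HEK 293T, DMEM with 10% dialyzed FBS and 25 mM HEPES) are seeded and incubated 18 h. Compounds are added with NKH477 agonist at 0.25 uM final for 3 h, then FRET substrate for 2 h.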

Test [15] has as its target Beta-2 adrenergic receptor (Homo sapiens) (UniProt P07550). The test is described as follows: Adrenergic beta2 receptor (ADRB2) small molecule antagonists, cell-based qHTS assay (AID 1963592). Further: series mostly up to about 92 µM; nearly all actives have a fitted effect of over 50% in size. In a few lines: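 Assay format: CHO-ADRB2 cells, 18-20hr seeding at 37C/5% CO2, then compound plus 1nM isoproterenol agonist mix for 0.5hr RT. Homogeneous time-resolved fluorescence cAMP detection after 1hr, expressed as 665/615 nm ratio.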

Test [16] has the same target. The test is described as follows: Adrenergic beta2 receptor (ADRB2) small molecule agonists, cell-based qHTS assay (AID 1963593).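 Further: CHO cells stably overexpressing human ADRB2.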 In a few lines:
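CHO cells stably over-expressing ADRB2 were plated overnight at 37C, then dosed with compounds plus a stimulation mix containing 100uM IBMX and 25uM Ro-20-1724 for 0.5hr at room temperature. cAMP was measured by HTRF competition, 1hr.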

Test [17] has as its target D(2) dopamine receptor (Homo sapiens) (UniProt P14416). The test is described as follows: Dopamine D2 receptor (DRD2) small molecule agonists, cell-based qHTS assay (AID 1963594). Further: nearly all actives have a fitted effect of over 35% in size. In a few lines:
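HEK293 cells stably expressing DRD2 were cultured 24 h at 37 C, then given Ro20-1724 (0.1 mM final) and compounds for 10 min at room temperature. NKH477 (200nM) was then added for 30 min. cAMP was read by HTRF.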

For test [18] the target is unchanged. The test is described as follows: Dopamine D2 receptor (DRD2) small molecule antagonists, cell-based qHTS assay (AID 1963595; active means well fitted inhibition curve with a large enough effect in the signal ratio in the repeat runs, with a control signal flat; the % refers to the signal ratio). In a few lines:
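Cells were plated and grown for 24 h at 37 °C. Ro20-1724 (0.1 mM final) went in first, then compound for 10 min. NKH477 (200 nM) with quinpirole (12 nM) followed for 30 min at RT, then HTRF detection reagents for 1 h.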

The nature of test [19]: p53 small molecule agonists, cell-based qHTS assay with rat liver microsomes (AID 1963578). In a few lines:
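Quantitative HTS of the Tox21 10K library: p53RE-bla cells, rat liver microsomes plus NADPH at 0.5 mg/mL final each, 16 h at 37 C, beta-lactamase fluorescence detection.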

A short description of test [20]: p53 small molecule agonists, cell-based qHTS assay (AID 1963582; active means well fitted activation curve with a large enough effect in the signal ratio in the repeat runs, not every such curve was filed as active; the % refers to the signal ratio). In a few lines: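 Cells carrying a p53-responsive bla reporter are treated with test compounds for 16 h at 37 C; beta-lactamase activity is then detected with LiveBLAzer B/G FRET substrate after 2 h at room temperature.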

Each structure is given as a SMILES string. Unmarked numbers belong to inactive results. Results filed as inconclusive are left out. Activity calls are given as the source filed them. Unless noted, the call rests on the fitted dose curve.

Gonadotropin-releasing hormone receptor (Homo sapiens), sequence (P30968 whole entry, looked up): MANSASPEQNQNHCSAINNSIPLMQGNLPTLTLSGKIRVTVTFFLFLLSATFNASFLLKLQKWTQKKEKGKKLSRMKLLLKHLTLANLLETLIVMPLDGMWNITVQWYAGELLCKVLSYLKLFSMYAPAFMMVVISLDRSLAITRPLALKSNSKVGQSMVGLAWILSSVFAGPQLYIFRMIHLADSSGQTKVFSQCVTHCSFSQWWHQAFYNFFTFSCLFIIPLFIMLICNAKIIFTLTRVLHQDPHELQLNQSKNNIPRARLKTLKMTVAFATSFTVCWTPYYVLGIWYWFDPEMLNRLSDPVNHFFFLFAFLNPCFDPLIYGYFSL
D(2) dopamine receptor (Homo sapiens), sequence (P14416 whole entry, looked up): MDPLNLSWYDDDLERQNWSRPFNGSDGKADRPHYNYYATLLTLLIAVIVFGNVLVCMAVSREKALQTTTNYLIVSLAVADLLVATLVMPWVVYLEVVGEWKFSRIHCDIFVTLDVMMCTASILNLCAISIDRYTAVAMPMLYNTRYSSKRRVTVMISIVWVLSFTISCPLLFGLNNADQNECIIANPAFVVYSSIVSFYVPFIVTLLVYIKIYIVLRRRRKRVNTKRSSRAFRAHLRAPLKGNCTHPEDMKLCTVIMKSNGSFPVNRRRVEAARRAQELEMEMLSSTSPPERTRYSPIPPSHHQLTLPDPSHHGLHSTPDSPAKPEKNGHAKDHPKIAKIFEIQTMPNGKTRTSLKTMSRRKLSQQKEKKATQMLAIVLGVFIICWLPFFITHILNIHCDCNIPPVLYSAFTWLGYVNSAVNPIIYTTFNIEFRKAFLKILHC
Beta-2 adrenergic receptor (Homo sapiens), sequence (P07550 whole entry, looked up): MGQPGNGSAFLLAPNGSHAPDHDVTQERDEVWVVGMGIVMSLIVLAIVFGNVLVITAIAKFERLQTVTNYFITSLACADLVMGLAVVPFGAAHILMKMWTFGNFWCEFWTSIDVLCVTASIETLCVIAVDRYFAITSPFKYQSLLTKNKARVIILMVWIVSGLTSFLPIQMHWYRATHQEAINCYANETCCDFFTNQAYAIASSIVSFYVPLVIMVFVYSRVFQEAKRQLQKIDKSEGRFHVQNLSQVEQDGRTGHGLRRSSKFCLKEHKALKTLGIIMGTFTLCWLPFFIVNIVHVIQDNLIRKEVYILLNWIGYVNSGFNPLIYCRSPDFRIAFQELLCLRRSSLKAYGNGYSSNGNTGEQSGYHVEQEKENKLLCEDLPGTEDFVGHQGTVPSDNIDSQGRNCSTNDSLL
5-hydroxytryptamine receptor 2A (Homo sapiens), sequence (P28223 whole entry, looked up): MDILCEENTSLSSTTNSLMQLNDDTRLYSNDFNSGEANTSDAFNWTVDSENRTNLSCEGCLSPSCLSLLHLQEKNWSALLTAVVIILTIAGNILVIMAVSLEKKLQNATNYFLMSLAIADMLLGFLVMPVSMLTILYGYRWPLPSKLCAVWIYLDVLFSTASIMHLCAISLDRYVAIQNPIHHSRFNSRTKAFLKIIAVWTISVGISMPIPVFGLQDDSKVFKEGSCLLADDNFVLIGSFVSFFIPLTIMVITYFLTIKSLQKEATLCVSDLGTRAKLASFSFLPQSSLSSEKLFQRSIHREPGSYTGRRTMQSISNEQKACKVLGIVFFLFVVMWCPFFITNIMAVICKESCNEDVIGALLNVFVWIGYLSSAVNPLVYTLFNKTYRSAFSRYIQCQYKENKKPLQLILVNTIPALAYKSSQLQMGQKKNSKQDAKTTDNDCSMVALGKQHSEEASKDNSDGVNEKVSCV
Muscarinic acetylcholine receptor M1 (Homo sapiens), sequence (P11229 whole entry, looked up): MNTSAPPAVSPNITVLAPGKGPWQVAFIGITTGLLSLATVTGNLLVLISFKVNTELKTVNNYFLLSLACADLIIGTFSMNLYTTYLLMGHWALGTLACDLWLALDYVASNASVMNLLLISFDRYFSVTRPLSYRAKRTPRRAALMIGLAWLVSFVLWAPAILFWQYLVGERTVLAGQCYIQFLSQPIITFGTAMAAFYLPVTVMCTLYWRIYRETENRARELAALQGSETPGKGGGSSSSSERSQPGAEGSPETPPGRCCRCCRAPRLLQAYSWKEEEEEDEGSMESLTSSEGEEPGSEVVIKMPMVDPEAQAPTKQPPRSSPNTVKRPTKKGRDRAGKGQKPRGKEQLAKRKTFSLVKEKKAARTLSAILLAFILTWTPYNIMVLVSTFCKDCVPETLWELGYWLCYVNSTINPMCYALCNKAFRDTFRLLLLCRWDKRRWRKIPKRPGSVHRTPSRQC
KiSS-1 receptor (Homo sapiens), sequence (Q969F8 whole entry, looked up): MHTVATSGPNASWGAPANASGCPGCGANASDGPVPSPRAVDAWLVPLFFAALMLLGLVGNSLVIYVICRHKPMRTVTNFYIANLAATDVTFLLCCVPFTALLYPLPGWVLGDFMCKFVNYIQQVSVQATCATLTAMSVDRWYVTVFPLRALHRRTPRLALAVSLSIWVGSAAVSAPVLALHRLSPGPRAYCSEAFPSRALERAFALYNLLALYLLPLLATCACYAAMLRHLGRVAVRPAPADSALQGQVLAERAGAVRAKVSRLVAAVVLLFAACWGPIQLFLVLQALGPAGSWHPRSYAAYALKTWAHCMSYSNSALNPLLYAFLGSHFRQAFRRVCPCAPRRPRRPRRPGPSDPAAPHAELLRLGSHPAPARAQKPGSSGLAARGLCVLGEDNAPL

With `CCCCNc1ccc(C(=O)OCCN(CC)CC)cc1`, the Potency entry in test [1], in test [2], in [3], in test [4], in test [5] and in [6] was “inactive” each time. Also, the Potency result in test [7], in [8], in test [9], in test [10], in test [12] and in test [13] was “inactive” in each case. Also, the Potency result in test [14], in test [15], in [16], in test [17] and in test [18] was “inactive” each time. Moreover, the Potency in [11] was 3.26 µM (active).

Take `CC(C)(O)c1ccc(C(C)(C)O)cc1`: the Potency result in [1], in test [2], in test [3], in test [4], in test [5] and in [6] was “inactive” throughout. The Potency result in test [7], in test [8], in test [9], in [10], in [11] and in test [12] was “inactive” each time. Also, the Potency result in test [13] and in test [14] was “inactive” in each case.

For the compound `CC/C=C\CCCCCCCCCCOC(C)=O`, the Potency entry in [1], in test [2], in test [3], in [4], in test [5] and in [6] was “inactive” in each case. The Potency entry in [7], in [8], in [9], in test [10], in [11] and in test [12] was “inactive” in each case. The Potency entry in test [13], in test [14], in [15], in [16], in test [17] and in test [18] was “inactive” in each case.

On to `N#CCCN(CCO)CCO`, for which the Potency result in test [1], in test [2], in [3], in test [4], in test [5] and in test [6] was “inactive” throughout. The Potency entry in [7], in test [8], in test [9], in test [10], in [11] and in test [12] was “inactive” throughout. Besides, the Potency entry in [13], in test [14], in test [15], in test [16], in [17] and in test [18] was “inactive” throughout.

For the compound `CC(C)(C)Cl`, the Potency entry in [1], in test [2], in [3], in test [4], in test [5] and in [6] was “inactive” in each case. The Potency result in test [7], in test [8], in test [9], in [10], in [11] and in test [12] was “inactive” each time. Besides, the Potency entry in test [13], in test [14], in test [15], in [16] and in [17] was “inactive” each time.

Consider `COc1ccc(S(=O)(=O)N2C(=O)[C@@](c3ccccc3OC)(N3C[C@H](O)C[C@H]3C(=O)N(C)C)c3cc(Cl)ccc32)c(OC)c1`, for which the Potency entry in test [1], in test [2], in test [3], in test [4], in test [5] and in test [19] was “inactive” in each case. Besides, the Potency entry in test [7], in test [8], in [9], in test [10], in test [12] and in [15] was “inactive” in each case. In addition, the Potency entry in test [18] was “inactive”.

In the case of `O=C=Nc1ccc(Cl)c(Cl)c1`, the Potency entry in test [1], in [2], in test [3], in test [4], in test [5] and in test [6] was “inactive” each time. For the same compound, the Potency entry in test [7], in test [8], in [20], in [9], in test [10] and in [11] was “inactive” each time. The Potency result in test [12], in test [13], in test [14], in test [15], in test [17] and in test [18] was “inactive” each time.

The values are drawn from PubChem BioAssay (Tox21).
